# KB-V1 cytotox: KB-V1 MDR subline cytotoxicity | KB-V1 MDR cells viability, CellTiter-Glo, 72 h | hit rate 3.4% among 400,000 | AID 1347076 | Potency, µM (top dose mostly 46.1 µM), usual class: cytotoxic; note: % is set by controls: 0 for no effect and ±100 for the full control effect; nearly all actives have a fitted effect of over 60% in size
#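 KB-V1 cells (P-gp-expressing MDR subline of KB-3-1) in phenol-red-free DMEM with 10% FBS were exposed to library compounds over a concentration series for 72 h at 37 degrees C. Viability read by CellTiter-Glo luminescence; concentration-effect curves fitted after normalization.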
# HT1080NT lethal: kills 2HG-producing HT-1080-NT fibrosarcoma cells. HT-1080-NT fibrosarcoma viability, CellTiter-Glo ATP luminescence, 48 h. Potency, µM (series often up to 46.1 µM), for the others: top-dose activity, negative = less viability, usual class: cytotoxic. hit rate 1.6% among 360,000;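 note: NT is the 2HG producing partner of a matched IDH1 knockdown line; 0% = DMSO-treated cells and -100% = media-only wells without cells; nearly all actives have a fitted effect of over 55% in size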
#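 Luminescent CellTiter-Glo readout after 48 hours of compound exposure at 37 degrees C defined viability of HT-1080-NT cells. Activity was normalized to DMSO wells and cell-free media wells; concentration-response curves were fitted and assigned curve classes.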
# KB-3-1 tox: KB-3-1 parental cell cytotoxicity. AID 1347075. KB-3-1 viability, CellTiter-Glo ATP luminescence, 72 h. hit rate 1.4% among 400,000. Potency, µM (series often up to 46.1 µM), most hits filed as cytotoxic; note: % is set by controls: 0 for no effect and ±100 for the full control effect; nearly all actives have a fitted effect of over 60% in size
#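 Parental KB-3-1 viability, qHTS format: 72 h compound exposure, 37 °C; CellTiter-Glo; media-only wells and DMSO plates as controls; concentration-effect fits on corrected data.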
# SW480 rereplic: inducers of DNA re-replication in SW480 colon cancer cells | AID 624297 | SW480 DNA re-replication, Hoechst DNA content imaging, 48 h | hit rate 1.8% among 340,000 | Potency, µM (titrated, usually from 46.1 µM), for inactives: at the top dose re-replication activation, usual class: activators; note: % of control where 0% means no effect; nearly all actives have a fitted effect of over 55% in size
#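 DNA re-replication was detected as more nuclei of elevated Hoechst intensity after 48 hr exposure to compound (23 nL pinned per well of 250 cells).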
# MCF10A rereplic: induces DNA re-replication in MCF 10a normal breast cells. MCF 10A DNA re-replication, Hoechst nuclear intensity, 48 h. Potency, µM (series often up to 46.1 µM), for inactives: at the top dose activity, positive = re-replication, actives largely listed as activators. hit rate 2.9% among 350,000; note: % of control where 0% means no effect; nearly all actives have a fitted effect of over 50% in size
# HT1080 IDH1KD tx: HT-1080 IDH1 knockdown cell toxicity (counter line); Potency, µM (titrated, usually from 46.1 µM), for inactives: at the top dose activity, negative = toxicity, usual class: cytotoxic; hit rate 2% among 360,000; HT-1080 IDH1 knockdown viability, ATP luminescence, 48 h;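 note: 0% = DMSO wells and -100% = cell-free medium wells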
#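 % activity derives from luminescence (CellTiter-Glo), normalised to DMSO and no-cell wells. HT-1080-IDH1KD cells, 750/well, had 48 h compound exposure at 37 °C.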
# * = called active by the depositor; i = inactive; ? = inconclusive; . = no result shown. Rows were chosen to be rich in hits. Some 7.9% of all compounds tested hit in one or more screens of this group. Calls come from the whole dose curve; as a rule, active = well fitted curve in the direction sought with a large enough effect; inconclusive = small, poorly fitted or top-dose-only effect, or another doubt; inactive = no such curve, though single readings can be large; an effect the other way counts as inactive or inconclusive. Potency is the fitted concentration of half-maximal effect.
SMILES,KB-V1 cytotox,HT1080NT lethal,KB-3-1 tox,SW480 rereplic,MCF10A rereplic,HT1080 IDH1KD tx
CCOc1ccccc1Oc1c(C)oc2cc(OC(=O)N3CCOCC3)ccc2c1=O,23.1µM*,-1.0%,i,-7.0%,3.1%,5.1%
CC(NC(=O)C1(S(=O)(=O)c2ccc(Cl)cc2)CC1)c1ccccc1 (configuration not stated),20.6µM*,0.5%,i,145.8%,19.9%,-5.1%
Cc1ccc(Cl)cc1NC(=O)C(C)n1nnc2sc3c(c2c1=O)CCCC3 (configuration not stated),i,.,i,.,.,.
O=C(CSc1n[nH]c(-c2ccc(F)cc2)n1)NCc1ccccc1Cl,i,.,i,.,.,.
O=C(/C=C/c1ccccc1Cl)c1ccccc(=O)c1O,18.4µM*,11.6µM*,20.6µM*,11.6µM*,10.3µM*,11.6µM*
COC(=O)c1c(NC(=O)/C=C/C(=O)O)sc(C)c1-c1ccc(C(C)C)cc1,?,?,20.6µM*,14.6µM*,3.26µM*,?
N#Cc1cc2c(nc1SCC(=O)Nc1sc3c(c1C#N)CCC3)CCCCCC2,i,2.5%,i,?,3.26µM*,-5.8%
CC(C)S(=O)(=O)C1=NSC2=NC(=O)/C(=C\c3ccc(-c4ccccc4)o3)C(=N)N21,16.4µM*,-2.5%,i,?,16.4µM*,-0.3%
O=C(Nc1ccccc1-c1ccccc1)C1CCCC1,?,?,7.31µM*,?,13µM*,?
Cc1cnccc1CN(C)Cc1cn(C)nc1-c1cccc(Cl)c1,?,-7.5%,i,4.4%,?,-8.8%
CCCCn1c(=O)nc2n(-c3ccc(Cl)cc3)c3ccccc3cc-2c1=O,8.2µM*,-3.4%,i,-3.9%,-5.5%,0.4%
O=C(c1cc2c(=O)oc3ccccc3c2s1)N1CCN(c2cccc(Cl)c2)CC1,i,.,i,.,.,.
CCOc1ccc(C(=O)Nc2cc(S(=O)(=O)Nc3ccccc3Cl)ccc2N2CCOCC2)cc1,6.51µM*,3.9%,i,13.2%,3.8%,-2.1%
CCCCC1=NN(C(=O)c2cocc2C)C(O)(C(F)(F)F)C1 (configuration not stated),i,4.5%,i,7.31µM*,?,-25.8%
COc1cc2c(cc1OC)C(COc1ccc(C(C)C)cc1)N(C(=O)c1ccc(S(=O)(=O)N3CCCC3)cc1)CC2 (configuration not stated),i,.,i,.,.,.
O=C(Nc1ccc([N+](=O)[O-])cc1)Nc1ccc(OC(F)F)c(Cl)c1,4.61µM*,?,5.8µM*,18.4µM*,?,?
Cc1nn(Cc2ccccc2Cl)c(C)c1C(=O)NCCN1C(=O)S/C(=C\c2ccccc2)C1=O,?,?,i,-6.8%,16.4µM*,-19.2%
O=C1c2cccc3cccc(c23)C(=O)N1c1ccccc1Cl,i,3.5%,i,-3.4%,18.0%,-3.3%
O=C(N/N=C/c1cc(Br)cc(Cl)c1O)c1ccc2c(c1)OCO2,?,?,?,-110.7%,?,?
CCOc1ccc(CNC(=O)c2nn(-c3ccc(OC)cc3)c(=O)c3c2c2ccccc2n3C)cc1,i,.,i,.,.,.
O=c1c(-c2nnc(SCc3ccc(Cl)cc3Cl)o2)cccn1Cc1ccccc1,2.91µM*,0.0%,?,-0.1%,6.7%,-0.6%
COc1cc2nc(SCc3cccc(Cl)c3)n3nc(CCn4nc(C)cc4C)nc3c2cc1OC,i,.,i,.,.,.
CC(C)OCCCNC(=O)c1cccc(NC(=O)c2ccccc2)c1,16.4µM*,14.1%,i,-1.0%,2.0%,15.0%
CC1=CC(C)(C)N(C(=O)CSc2nnc(N)s2)c2cc(C)c(C)cc21,11.6µM*,-4.5%,i,-3.9%,?,-2.9%
O=S(=O)(c1ccc(S(=O)(=O)N2CCN3CCCC3C2)cc1)N1CCCC1 (configuration not stated),?,-0.6%,i,-0.6%,-1.5%,3.1%
CCc1cccc(N2C(=O)CSC23C(=O)Nc2ccccc23)c1 (configuration not stated),?,.,i,.,.,.
Cc1[nH]n2c(=O)cc(C(C)C)nc2c1-c1ccccc1,?,-3.7%,?,5.0%,?,?

# From PubChem BioAssay
